In PubChem BioAssay (Tox21):
Several values for one entry are separate records, joined by “and”; a condition that tells them apart may be missing. Identical values can stand only once. Activity calls are given as the source filed them. Unless noted, the call rests on the fitted dose curve; in most records, active means well fitted curve in the direction sought with a large enough effect in the repeat runs; inconclusive means weak or mixed curves; inactive means no such curve, though single readings can be large; an effect the other way counts as inactive or inconclusive.

Legend:
[1] = qHTS assay to identify small molecule antagonists of the thyroid receptor (TR) signaling pathway - cell viability counter screen (AID 743064); further: nearly all actives have a fitted effect of over 50% in size; further: potency means the concentration at half of the fitted maximal effect
Procedure, shortened: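 Viability of T3-stimulated (1 nM final) GH3.TRE-Luc cells is measured by CellTiter-Fluor fluorescence after 23.5 h compound exposure at 37 °C plus 30 min reagent incubation.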

[2] = qHTS assay to identify small molecule antagonists of the thyroid receptor (TR) signaling pathway (AID 743065); further: potency means the concentration at half of the fitted maximal effect; nearly all actives have a fitted effect of over 55% in size
Procedure, shortened: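 GH3.TRE-Luc rat pituitary cells (two TREs driving luciferase) were dosed with compound, then stimulated with 1 nM T3 (final) for 23.5 h at 37 C. ONE-Glo luminescence was the read-out, with CellTiter-Fluor fluorescence as the cytotoxicity counter-screen.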

[3] = qHTS assay to identify small molecule antagonists of the estrogen receptor alpha (ER-alpha) signaling pathway - cell viability counter screen (AID 743074; calls by dose curve;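 further: HEK293 cells carrying ER-alpha-UAS-bla reporter stimulated with 17beta-estradiol; nearly all actives have a fitted effect of over 45% in size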; further: potency means the concentration at half of the fitted maximal effect)
[4] = molecular target: Estrogen receptor (Homo sapiens) (UniProt P03372); test: qHTS assay to identify small molecule agonists of the estrogen receptor alpha (ER-alpha) signaling pathway (AID 743075; calls by dose curve;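 further: HEK293 GripTite cells with ER-alpha and UAS-driven beta-lactamase reporter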; further: potency means the concentration at half of the fitted maximal effect)
Aromatase (Homo sapiens) = Aromatase (Homo sapiens) (UniProt P11511); test: qHTS assay to identify aromatase inhibitors (AID 743083); further: nearly all actives have a fitted effect of over 55% in size; further: potency means the concentration at half of the fitted maximal effect
[5] = qHTS assay to identify aromatase inhibitors - cell viability counter screen (AID 743084);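 further: cells stimulated with testosterone during compound exposure; nearly all actives have a fitted effect of over 55% in size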; further: potency means the concentration at half of the fitted maximal effect
[6] = molecular target: Aryl hydrocarbon receptor (Homo sapiens) (UniProt P35869); test: qHTS assay to identify small molecule that activate the aryl hydrocarbon receptor (AhR) signaling pathway (AID 743085); further: nearly all actives have a fitted effect of over 15% in size; further: potency means the concentration at half of the fitted maximal effect;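 on activation: HG2L7.5c1 human HepG2 liver cells with stably integrated DRE-driven firefly reporter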
Procedure, shortened: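 A multiplexed format paired cell viability (CellTiter-Fluor fluorescence) with AhR-dependent luciferase output (ONE-Glo luminescence) in the same wells of HepG2 DRE-luc cells after 24 h compound exposure at 37C.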

[7] = qHTS assay to identify small molecule that activate the aryl hydrocarbon receptor (AhR) signaling pathway - cell viability counter screen (AID 743086); further: nearly all actives have a fitted effect of over 45% in size; further: potency means the concentration at half of the fitted maximal effect
Procedure, shortened: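 HepG2-AhR-luc (HG2L7.5c1) cells, 4000/well, treated 24 h at 37 C with compound; viability measured as CellTiter-Fluor fluorescence after 30 min in the same wells as the luciferase read.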

[8] = qHTS assay to identify small molecule antagonists of the peroxisome proliferator-activated receptor gamma (PPARg) signaling pathway - cell viability counter screen (AID 743194); further: nearly all actives have a fitted effect of over 55% in size; further: potency means the concentration at half of the fitted maximal effect
Procedure, shortened: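 Cytotoxicity counter screen in PPARg-bla HEK293H cells, same wells as reporter assay. Compounds plus 50 nM rosiglitazone (final) for 17 h at 37 C, then viability read by CellTiter-Glo luminescence.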

[9] = qHTS assay for small molecule activators of the heat shock response signaling pathway (AID 743210; active means well fitted activation curve with a large enough effect in the signal ratio in the repeat runs, with a control signal flat, not every such curve was filed as active; inconclusive means weak or mixed curves; the % refers to the signal ratio;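 further: HeLa cells with beta-lactamase reporter driven by heat shock elements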)
Procedure, shortened: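 Beta-lactamase reporter read-out: FRET substrate fluorescence after 2.5 h at RT, following 5 h compound treatment at 37 C of HeLa cells carrying HSE-driven bla reporter; quantitative HTS format.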

[10] = molecular target: Estrogen receptor (Homo sapiens) (UniProt P03372); test: qHTS assay to identify small molecule antagonists of the estrogen receptor alpha (ER-alpha) signaling pathway (AID 743069; active means well fitted curve in the direction sought with a large enough effect in the signal ratio in the repeat runs, not every such curve was filed as active; inconclusive means weak or mixed curves, or effect the other way; inactive means no such curve, though single readings can be large or run the other way; the % refers to the signal ratio; further: potency means the concentration at half of the fitted maximal effect)
Procedure, shortened: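 Beta-lactamase FRET fluorescence is read after 2 hr at room temperature with LiveBLAzer B/G substrate. Before that, ER-alpha-bla HEK293 cells sit 4 hr after plating, then receive compound plus 17beta-estradiol and incubate 18 hr at 37C.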

[11] = qHTS assay to identify small molecule antagonists of the estrogen receptor alpha (ER-alpha) signaling pathway using the BG1 cell line (AID 743080; calls by dose curve;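 further: BG1 cells stimulated with 17beta-estradiol alongside compound; nearly all actives have a fitted effect of over 25% in size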); conditions: BG1Luc4E2 ERE-luciferase antagonist mode, luminescence; activity change, negative = inhibition: at 70.3 µM (top of the series)
Procedure, shortened: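 BG1-Luc-4E2 cells (endogenous full-length ER-alpha, 4xERE luciferase) hormone-starved 5 days in charcoal-stripped FBS, plated 4,000/well for 24 h, then compound plus 17beta-estradiol for 21.5 h at 37 C; ONE-Glo luminescence read.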

[12] = qHTS assay to identify small molecule antagonists of the estrogen receptor alpha (ER-alpha) signaling pathway using the BG1 cell line - cell viability counter screen (AID 743081);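 further: compound given together with 17beta-estradiol as the ER stimulus; nearly all actives have a fitted effect of over 45% in size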; further: potency means the concentration at half of the fitted maximal effect
[13] = qHTS assay for small molecule agonists of the antioxidant response element (ARE) signaling pathway - cell viability counter screen (AID 743203; calls by dose curve; further: nearly all actives have a fitted effect of over 55% in size; further: potency means the concentration at half of the fitted maximal effect)
Procedure, shortened: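 Luminescence read-out (CellTiter-Glo, 30 min at room temperature) measured cell viability in the same wells as the ARE beta-lactamase reporter. HepG2 ARE-bla cells were treated with compounds for 16 hrs at 37C/5% CO2.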

[14] = molecular target: Estrogen receptor (Homo sapiens) (UniProt P03372); test: qHTS assay to identify small molecule agonists of the estrogen receptor alpha (ER-alpha) signaling pathway using the BG1 cell line (AID 743079); conditions: BG1Luc4E2 cells, ERE-luciferase agonist, 22 h; activation: at 70.3 µM (top of the series); further: nearly all actives have a fitted effect of over 20% in size; further: potency means the concentration at half of the fitted maximal effect
[15] = qHTS assay for small molecule activators of the heat shock response signaling pathway - cell viability counter screen (AID 743209); further: nearly all actives have a fitted effect of over 50% in size; further: potency means the concentration at half of the fitted maximal effect
Procedure, shortened: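 HSE-bla HeLa; 1500 cells/well; overnight 37 C, 5% CO2; compound 5 h 37 C; LiveBLAzer B/G substrate 2.5 h RT; CellTiter-Glo 30 min RT; luminescence.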

[16] = molecular target: Peroxisome proliferator-activated receptor gamma (Homo sapiens) (UniProt P37231); test: qHTS assay to identify small molecule antagonists of the peroxisome proliferator-activated receptor gamma (PPARg) signaling pathway (AID 743191; calls by dose curve; further: nearly all actives have a fitted effect of over 30% in size; further: potency means the concentration at half of the fitted maximal effect)
Procedure, shortened: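 GeneBLAzer PPARg UAS-bla HEK293H cells, 5 h post-plating, exposed to compounds 17 h at 37C. LiveBLAzer B/G FRET substrate added for 1 h at room temperature; beta-lactamase reporter read by fluorescence intensity.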

[17] = test system: thyroid hormone receptor (rat, GH3 cells); test: qHTS assay to identify small molecule agonists of the thyroid receptor (TR) signaling pathway (AID 743066; calls by dose curve)
[18] = molecular target: Peroxisome proliferator-activated receptor gamma (Homo sapiens) (UniProt P37231); test: qHTS assay to identify small molecule agonists of the peroxisome proliferator-activated receptor gamma (PPARg) signaling pathway (AID 743094; active means well fitted activation curve with a large enough effect in the signal ratio in the repeat runs, not every such curve was filed as active; inconclusive means weak or mixed curves, or effect the other way; inactive means no such curve, though single readings can be large or run the other way; the % refers to the signal ratio)
Procedure, shortened: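 HEK293H PPARg-bla cells, 5 h settle at 37C/5% CO2; compound (DMSO) 17 h, 37C; B/G FRET substrate 1 h RT; fluorescence intensity read-out. qHTS format.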

[19] = qHTS assay for small molecule agonists of the antioxidant response element (ARE) signaling pathway (AID 743202; active means well fitted activation curve with a large enough effect in the signal ratio in the repeat runs, not every such curve was filed as active; inconclusive means weak or mixed curves, or effect the other way; inactive means no such curve, though single readings can be large or run the other way; the % refers to the signal ratio)
Procedure, shortened: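 HepG2 ARE-bla reporter line, 2,000 cells/well; 5 h preincubation 37 C/5% CO2; compound (DMSO) 16 h 37 C; B/G FRET substrate 2 h RT; fluorescence intensity.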

Measured: Potency

Estrogen receptor (Homo sapiens), sequence (P03372 whole entry, looked up): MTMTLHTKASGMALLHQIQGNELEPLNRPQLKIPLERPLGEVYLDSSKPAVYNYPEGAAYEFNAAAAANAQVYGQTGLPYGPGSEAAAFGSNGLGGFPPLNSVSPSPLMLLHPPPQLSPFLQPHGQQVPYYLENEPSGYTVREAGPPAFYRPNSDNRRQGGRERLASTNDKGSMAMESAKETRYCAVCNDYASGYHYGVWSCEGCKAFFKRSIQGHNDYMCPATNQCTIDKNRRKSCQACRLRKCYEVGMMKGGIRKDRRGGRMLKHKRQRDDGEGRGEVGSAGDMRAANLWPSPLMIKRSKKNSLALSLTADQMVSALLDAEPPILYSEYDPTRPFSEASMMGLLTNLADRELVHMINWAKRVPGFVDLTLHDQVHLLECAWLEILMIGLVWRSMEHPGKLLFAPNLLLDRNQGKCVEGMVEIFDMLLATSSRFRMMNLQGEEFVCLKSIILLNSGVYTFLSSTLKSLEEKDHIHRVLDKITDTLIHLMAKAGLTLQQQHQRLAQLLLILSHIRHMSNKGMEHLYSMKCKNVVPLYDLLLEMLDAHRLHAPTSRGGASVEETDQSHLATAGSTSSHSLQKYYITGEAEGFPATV
Aromatase (Homo sapiens), sequence (P11511 whole entry, looked up): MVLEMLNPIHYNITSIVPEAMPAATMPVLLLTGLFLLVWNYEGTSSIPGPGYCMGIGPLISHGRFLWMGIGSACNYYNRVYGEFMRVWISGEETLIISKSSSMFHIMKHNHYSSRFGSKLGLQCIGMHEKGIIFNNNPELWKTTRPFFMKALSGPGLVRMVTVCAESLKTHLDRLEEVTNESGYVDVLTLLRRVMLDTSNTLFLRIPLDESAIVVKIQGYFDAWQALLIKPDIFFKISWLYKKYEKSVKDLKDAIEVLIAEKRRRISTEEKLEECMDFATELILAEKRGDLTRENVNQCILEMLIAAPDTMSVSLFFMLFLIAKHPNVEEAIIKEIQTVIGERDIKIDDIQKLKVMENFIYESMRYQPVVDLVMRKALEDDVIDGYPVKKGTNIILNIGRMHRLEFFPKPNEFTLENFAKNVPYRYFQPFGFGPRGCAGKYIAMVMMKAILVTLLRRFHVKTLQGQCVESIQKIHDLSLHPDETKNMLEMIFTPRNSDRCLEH
Peroxisome proliferator-activated receptor gamma (Homo sapiens), sequence (P37231 whole entry, looked up): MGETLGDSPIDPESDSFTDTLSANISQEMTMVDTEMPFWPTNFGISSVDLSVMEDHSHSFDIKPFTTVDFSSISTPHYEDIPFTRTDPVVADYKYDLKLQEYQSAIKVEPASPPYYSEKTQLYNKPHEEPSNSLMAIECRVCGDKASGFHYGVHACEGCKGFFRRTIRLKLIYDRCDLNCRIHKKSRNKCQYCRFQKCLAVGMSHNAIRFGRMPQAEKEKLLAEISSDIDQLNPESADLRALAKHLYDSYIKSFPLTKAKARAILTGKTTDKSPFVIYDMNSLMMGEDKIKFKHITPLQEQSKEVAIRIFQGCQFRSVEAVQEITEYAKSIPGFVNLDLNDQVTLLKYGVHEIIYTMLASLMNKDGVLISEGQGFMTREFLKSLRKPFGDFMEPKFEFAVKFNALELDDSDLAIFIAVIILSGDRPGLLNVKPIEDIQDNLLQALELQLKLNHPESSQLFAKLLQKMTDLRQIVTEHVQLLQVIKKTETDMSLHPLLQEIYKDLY
Aryl hydrocarbon receptor (Homo sapiens), sequence (P35869 whole entry, looked up): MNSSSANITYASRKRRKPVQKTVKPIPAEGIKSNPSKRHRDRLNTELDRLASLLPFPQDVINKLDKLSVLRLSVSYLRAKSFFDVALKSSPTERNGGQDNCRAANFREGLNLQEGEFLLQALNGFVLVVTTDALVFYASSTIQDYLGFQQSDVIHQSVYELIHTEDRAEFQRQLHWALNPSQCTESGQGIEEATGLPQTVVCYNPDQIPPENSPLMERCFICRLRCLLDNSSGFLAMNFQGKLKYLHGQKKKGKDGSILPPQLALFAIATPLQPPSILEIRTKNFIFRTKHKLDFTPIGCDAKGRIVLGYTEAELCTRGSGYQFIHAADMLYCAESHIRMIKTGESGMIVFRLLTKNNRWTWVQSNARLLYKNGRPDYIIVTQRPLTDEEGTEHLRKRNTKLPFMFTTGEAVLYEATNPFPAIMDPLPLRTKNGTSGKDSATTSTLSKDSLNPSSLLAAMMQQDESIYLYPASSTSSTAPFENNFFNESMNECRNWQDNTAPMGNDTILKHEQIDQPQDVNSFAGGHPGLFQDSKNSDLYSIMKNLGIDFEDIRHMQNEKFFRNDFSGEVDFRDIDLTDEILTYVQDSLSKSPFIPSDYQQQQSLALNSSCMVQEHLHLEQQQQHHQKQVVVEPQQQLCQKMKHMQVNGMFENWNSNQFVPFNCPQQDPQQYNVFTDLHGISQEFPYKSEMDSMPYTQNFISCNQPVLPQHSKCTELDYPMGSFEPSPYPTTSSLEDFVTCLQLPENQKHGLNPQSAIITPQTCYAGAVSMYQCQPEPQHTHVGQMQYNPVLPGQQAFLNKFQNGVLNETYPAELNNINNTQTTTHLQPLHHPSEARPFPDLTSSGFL

Cc1nc(Nc2ncc(C(=O)Nc3c(C)cccc3Cl)s2)cc(N2CCN(CCO)CC2)n1
inactive: [3] | [4] | [5] | [8] | [9]
active: [1] 18.8 µM | [2] 18.8 µM | Aromatase (Homo sapiens) 1.33 µM | [6] 1.19 µM | [7] 9.44 µM

CCN(CC)CCOc1ccc(C(O)(Cc2ccc(Cl)cc2)c2ccc(C)cc2)cc1 (stereo not drawn)
inactive: [4] | [11] | [12] | [5] | [6]
active: [1] 7.5 µM | [2] 7.5 µM | [10] 23.9 µM [inconclusive] | Aromatase (Homo sapiens) 29.8 µM | [7] 29.8 µM | [8] 29.8 µM | [13] 21.1 µM

CC(C)(C)CC(C)(C)c1ccccc1O
inactive: [6] | [7]
active: [1] 19.4 µM | [2] 21.8 µM | [3] 49.2 µM | [4] 22 µM [inconclusive] | [14] 1.38 µM | Aromatase (Homo sapiens) 48.8 µM | [5] 48.8 µM | [8] 43.9 µM | [13] 61.4 µM | [15] 55.2 µM

O[C@@H](c1cc(C(F)(F)F)nc2c(C(F)(F)F)cccc12)[C@H]1CCCCN1
active: [1] 5.96 µM | [2] 5.96 µM | [3] 23.9 µM | [4] 26.8 µM [inconclusive] | [14] 2.37 µM | Aromatase (Homo sapiens) 23.7 µM | [5] 26.6 µM | [7] 29.8 µM | [8] 29.8 µM | [13] 29.8 µM
inactive: [11] | [12] | [6] | [15]

CN1CCN(C2Cc3ccccc3Sc3ccc(Cl)cc32)CC1 (stereo not drawn)
active: [1] 9.44 µM | [2] 9.44 µM | [16] 29.8 µM | [8] 29.8 µM | [13] 29.8 µM
inactive: [4] | [14] | [11] | [12] | [6]

CCCCOc1ccc(C(=O)CCN2CCCCC2)cc1
active: [1] 5.07 µM | [2] 3.59 µM | [14] 4.52 µM | [13] 26.6 µM
not listed: [6] | [9] | [11] | [17] | [18] | [19]
inactive: all other assays above

CC(=O)Oc1ccc(C2(c3ccc(OC(C)=O)cc3)C(=O)Nc3ccccc32)cc1
active: [12] 841 nM and 1.19 µM
not listed: [2] | [11] | [14] | [19]
inactive: all other assays above

CCCCCCCCCCCCCCNCCO
active: [14] 0.188 µM | [6] 10.6 µM | [13] 26.6 µM
not listed: [2] | [8] | [11] | [16] | [18] | [19]
inactive: all other assays above

S=P(N1CC1)(N1CC1)N1CC1
not listed: [2] | [8] | [9] | [13] | [15] | [16] | [19]
inactive: all other assays above

CN(C)CCOC(c1ccccc1)c1ccccc1 (tested in a mixture with another compound)
active: [2] 61.6 µM | [3] 49.3 µM
inactive: [17] | [10] | [4] | [14] | [11] | [7] | [8] | [19] | [13] | [15]

Cc1c(C)n(Cc2ccccc2)c2ccc(C(=O)OCCN(C)C)cc12
active: [1] 7.5 µM | [2] 10.6 µM
inactive: [12] | Aromatase (Homo sapiens) | [5] | [8] | [13] | [15]

Cc1c(-c2ccc(O)cc2)n(Cc2ccc(OCCN3CCCCCC3)cc2)c2ccc(O)cc12
inactive: [3] | [5] | [15]
active: [1] 9.44 µM | Aromatase (Homo sapiens) 0.0211 µM | [8] 29.8 µM

NCCCC(O)(P(=O)(O)O)P(=O)(O)O
inactive: [1] | [17] | [3] | [12] | [5] | [7] | [8] | [19]

Oc1ccc(-c2ccccc2)c(Cl)c1
active: [4] 61.6 µM [inconclusive] | [14] 54.5 µM
not listed: [2] | [8] | [9] | [10] | [16] | [19]
inactive: all other assays above
